Laboratory results published in PubChem BioAssay (Tox21).
Inconclusive results are not listed. Values without a mark were called inactive. Calls of active or inactive are those of the source. Calls follow the shape of the dose curve; as a rule, active = well fitted cell-killing curve with a large enough effect in the repeat runs; inconclusive = weak or mixed curves; inactive = flat fitted curve, though single readings scatter.
% is scaled to controls: 0 for no effect and ±100 for the full control effect; potency is read from the fitted curve at half-maximal effect.

Assay: qHTS assay to identify small molecule antagonists of the estrogen receptor beta (ER-beta) signaling pathway - cell viability counter screen (AID 1259382); also: nearly all actives have a fitted effect of over 55% in size;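 as to activity change, negative = cytotoxicity: HEK293T cells carrying ER-beta-UAS-bla reporter stimulated with estradiol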
Conditions: ER-beta-UAS-bla HEK293T viability, CellTiter-Glo luminescence, 16 h; series mostly up to 92.4 µM; activity change, negative = cytotoxicity: at the top concentration
Procedure, shortened: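 In this multiplexed counter screen, cells were seeded at 2,000 per well in medium with 2% charcoal-stripped FBS and incubated 6 hr before compound and 1nM final E2 were added. Sixteen hours later, ATP-based luminescence reported viability.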
In the case of `C[N+]1(C)CCC(=C(c2ccccc2)c2ccccc2)CC1`, the “activity change, negative = cytotoxicity” value is reported as 1.98% [at 42.5 µM]. With `CC[C@@H]([C@H](C)O)n1ncn(-c2ccc(N3CCN(c4ccc(OC[C@@H]5CO[C@@](Cn6cncn6)(c6ccc(F)cc6F)C5)cc4)CC3)cc2)c1=O` the Potency was 9.44 µM (active). With `CCCCCC=CCC=CCCCCCCCC(=O)OCC` the “activity change, negative = cytotoxicity” value was -2.22% [at 42.5 µM]. With `CN1Cc2cc(C(=O)N3CCC(C4CCNCC4)CC3)ccc2N[C@@H](CC(=O)O)C1=O` the “activity change, negative = cytotoxicity” value was 2.65% [at 42.5 µM]. In the case of `Cc1cc(S(=O)(=O)O)ccc1N=Nc1c(O)ccc2ccccc12`, the “activity change, negative = cytotoxicity” value is reported as -0.0262%. For `Cc1ccccc1N1C(=O)c2cc(S(N)(=O)=O)c(Cl)cc2NC1C` (configuration not stated), the “activity change, negative = cytotoxicity” value was 9.81% [at 42.5 µM]. With `CCCCC(CC)C(=O)OCCOCCOCCOCCOC(=O)C(CC)CCCC` (configuration not stated) the “activity change, negative = cytotoxicity” value was -1.53%. With `CN1CCN(c2c(F)cc3c(=O)c(C(=O)O)cn4c3c2OCN4C)CC1` the activity change, negative = cytotoxicity was -1.98% [at 19 µM]. With `C=CC(=O)NCOCC(C)C` the “activity change, negative = cytotoxicity” value was 1.44%. For `C1COCO1`, the “activity change, negative = cytotoxicity” value was 3.49%. In the case of `c1cnc2c(n1)CCCC2`, the “activity change, negative = cytotoxicity” value is reported as 1.23%. With `O=C(CCCCCCCCC#CI)Oc1ccccc1` the “activity change, negative = cytotoxicity” value was 3.4% [at 42.5 µM]. For `CO[C@@]12[C@H](COC(N)=O)C3=C(C(=O)C(C)=C(N)C3=O)N1C[C@@H]1N[C@@H]12`, the “activity change, negative = cytotoxicity” value was 0.285% [at 42.5 µM]. For `CCCCCCCCCOC(C)=O`, the “activity change, negative = cytotoxicity” value was 5.46%. With `O=C(O)c1cccc(O)c1` the “activity change, negative = cytotoxicity” value was -6.4%. With `CC(CCO)CCc1ccccc1` (configuration not stated) the “activity change, negative = cytotoxicity” value was 0.633%. In the case of `Oc1cc(O)c(Cl)cc1Cl`, the “activity change, negative = cytotoxicity” value is reported as 3.98%. In the case of `CCCCC(CC)COC(=O)COc1ccc(Cl)cc1C` (configuration not stated), the “activity change, negative = cytotoxicity” value is reported as -3.79%. For `CC(=O)N(c1onc(C)c1C)S(=O)(=O)c1ccc(N)cc1`, the “activity change, negative = cytotoxicity” value was -0.365% [at 42.5 µM]. In the case of `CC1(C)C(=O)N(Br)C(=O)N1Cl`, the “activity change, negative = cytotoxicity” value is reported as -5.57%. For `O=C(/C=C/c1ccccc1)OCCCc1ccccc1`, the “activity change, negative = cytotoxicity” value was 0.66%. In the case of `CCCOC(=O)c1ccc(C(=O)OCCC)nc1`, the “activity change, negative = cytotoxicity” value is reported as 4.11%. With `Cc1ccc(/C=N/n2c(-c3ccccc3)csc2=S)cc1` the “activity change, negative = cytotoxicity” value was -7.01% [at 42.5 µM]. With `CC1(C)O[C@@H]2C[C@H]3[C@@H]4CCC5=CC(=O)C=C[C@]5(C)[C@H]4[C@@H](O)C[C@]3(C)[C@]2(C(=O)CO)O1` the “activity change, negative = cytotoxicity” value was 6.3% [at 42.5 µM]. With `O=C(Nc1ccccc1)Nc1ccccc1` the “activity change, negative = cytotoxicity” value was -19.9%. With `O=C1NCCN1` the “activity change, negative = cytotoxicity” value was 0.174%. In the case of `CCCC(=O)O[C@]1(C(=O)COC(=O)CC)CC[C@H]2[C@@H]3CCC4=CC(=O)CC[C@]4(C)[C@H]3[C@@H](O)C[C@@]21C`, the activity change, negative = cytotoxicity is reported as 2.67% [at 19 µM]. For `O=C(O)c1ccc(CO)o1`, the “activity change, negative = cytotoxicity” value was 1.53%. In the case of `CCCCN(CCCC)CCCOC(=O)c1ccc(N)cc1`, the “activity change, negative = cytotoxicity” value is reported as -4.63% [at 42.5 µM]. For `CCOC(=O)c1ccccc1C`, the “activity change, negative = cytotoxicity” value was -15.4%. With `CCCCCCOC(=O)C(C)C` the “activity change, negative = cytotoxicity” value was 3.81%. In the case of `CC1=C(C=O)C(C)(C)CCC1`, the “activity change, negative = cytotoxicity” value is reported as -7.36%. For `CC(=O)OCC(=O)[C@@]12OC(C)(C)O[C@@H]1C[C@H]1[C@@H]3C[C@H](F)C4=CC(=O)C=C[C@]4(C)[C@@]3(F)[C@@H](O)C[C@@]12C`, the “activity change, negative = cytotoxicity” value was -6.35% [at 42.5 µM]. For `CC1CC(O)CC(C)(C)C1` (configuration not stated), the “activity change, negative = cytotoxicity” value was -22.9%. With `CN1CCCN=C1/C=C/c1cccs1` the “activity change, negative = cytotoxicity” value was 13.1% [at 42.5 µM]. With `Cc1cc(OI)c(C(C)C)cc1-c1cc(C(C)C)c(OI)cc1C` the “activity change, negative = cytotoxicity” value was 6.12% [at 42.5 µM]. In the case of `NCC1CCCC(CN)C1` (configuration not stated), the “activity change, negative = cytotoxicity” value is reported as 0.288%.
